High-throughput results as filed in PubChem BioAssay.
Hits are enriched below; roughly 12% of the tested compounds scored in any of these assays.
Lmaj promast = reduces viability of Leishmania major promastigotes; resazurin fluorescence viability; inhibition, % at 10 µM; 200,000 compounds, 9% hits; AID 1063; in the data active = inhibition above about 50%;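 note: promastigotes grown with compound for 44 hours at 28 °C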
CHOP inhibitor = inhibitors of CHOP induction in ER stress response. inhibition, % at 10 µM. 220,000 compounds, 3.8% hits. CHO-K1 CHOP-promoter luciferase, tunicamycin-induced, 15-18 h;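 active = compounds that reduced the stress-induced luciferase reporter signal by more than about 70% of percent inhibition, limit read from the data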;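 note: 0% = tunicamycin plus vehicle and 100% = wells without tunicamycin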
Arbovirus anti = antivirals against arbovirus infection; arbovirus infection cell-based antiviral screen; 200,000 compounds, 0.37% hits; inhibition, % at 10 µM; in the data active = inhibition above about 30%
WT yeast gro inh = growth inhibition of WT yeast, mitochondrial fusion screen | AID 1362 | mitochondrial fusion phenotypic screen, WT strain | inhibition, % at 10 µM | 190,000 compounds, 2.1% hits; in the data active = inhibition above about 58%; tested in S. cerevisiae
L major 1uM = L. major promastigote growth inhibition, 1 uM repeat. shares compounds with Lmaj promast. resazurin fluorescence, 48 h. inhibition, % at 1 µM. 1,100 compounds, 13% hits. AID 1258;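 active = inhibition above about 50% in both repeat tests, limit read from the data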
* hit, by the source's call; . = no result given.

SMILES	Lmaj promast	CHOP inhibitor	Arbovirus anti	WT yeast gro inh	L major 1uM
CCOC(=O)n1c(=O)n(Cc2ccccc2)c2ccccc21	-7.8	47.6	-6.0	-11.6	.
Cc1ccc(C#N)c(SCC(=O)Nc2nccs2)n1	3.2	24.5	-11.1	24.9	.
COc1ccc(CN(C(=O)/C=C/c2ccco2)C2CCS(=O)(=O)C2)cc1 (centres undefined)	.	15.2	.	.	.
CC(C)N1CC=C2C(C#N)=C(N)C(C#N)(C#N)C(c3ccccc3)C2C1 (centres undefined)	-3.3	7.2	3.1	18.0	.
CC(=O)N1c2ccc3ccccc3c2C(C)CC12CCCCC2 (centres undefined)	-1.5	70.1*	-30.4	87.3*	.
CC1=C(C)CC(C(=O)Nc2ccc3c(c2)OCO3)C(C(=O)O)C1 (centres undefined)	-4.6	14.5	-4.4	-2.5	.
Cc1ccc(S(=O)(=O)N(C)C)cc1[N+](=O)[O-]	.	24.2	.	.	.
O=C(CN1CCN(Cc2ccccc2F)C1=O)NCc1ccco1	3.6	-20.8	-0.8	3.2	.
Cc1ccc(C)c(S(=O)(=O)N2CCCOC2CNC(=O)C(=O)NCc2ccncc2)c1 (centres undefined)	-3.6	-6.4	11.1	-5.2	.
CN1c2cccc3cccc(c23)N(C)C1(C)C	98.9*	8.2	6.5	-28.6	-16.2
OCCC1CN(Cc2cnc(-c3ccc(Cl)cc3)nc2)CCN1C1CCCCC1 (centres undefined)	87.4*	-10.8	-34.7	-5.3	12.3
CCN(CC)CCCOc1nc(C)nc2c1oc1ccccc12	75.5*	-12.6	-1.5	-3.4	-3.5
O=C(COC(=O)c1cnccn1)NCc1ccc2c(c1)OCO2	-5.9	6.8	2.7	-9.8	.
COc1ccccc1NC(=O)CN1CCC(C(=O)c2ccc(F)cc2)CC1	70.7*	46.8	6.8	-4.3	-11.6
O=C(N/N=C(\Cc1ncc[nH]1)c1ccccc1)c1cccnc1	3.9	57.3	-24.7	-2.0	.
CC(C)(C)c1ccc(S(=O)(=O)N2C=CC(C(F)(F)F)=NCC2)cc1	59.0*	28.5	8.3	-8.3	-12.7
Cc1ccc(NC(=S)c2nc3ccccc3[nH]2)cc1	70.5*	-3.5	-15.8	55.3	-4.4
NC(C(=O)O)C1CC(Cl)=NO1 (centres undefined)	99.6*	6.3	-3.7	-0.8	93.5*
COc1ccc(C(=O)NCC2OCCc3ccccc32)c(O)c1 (centres undefined)	52.8*	11.5	-2.3	37.2	-6.0
Clc1ccccc1Cc1noc(CN2CCN(Cc3ccccn3)CC2)n1	-8.0	3.8	4.3	-17.1	.
C/C(CCc1ccccc1)=N/NC(=O)C(=O)NC(C)c1ccccc1 (centres undefined)	-5.4	0.2	5.0	-12.9	.
CCOC(=O)C1=C(O)C(=O)N(CCCn2ccnc2)C1c1ccc(OC)cc1 (centres undefined)	-9.3	9.7	-5.0	18.7	.
CC(C)(C)c1cc(CSC(=S)NC2CCS(=O)(=O)C2)c(Br)c(C(C)(C)C)c1 (centres undefined)	95.2*	54.0	-32.4	36.6	8.1
O=C(O)CCC(=O)Nc1ccccc1Oc1ccccc1	0.3	-3.5	2.9	8.9	.
Cn1nc([N+](=O)[O-])nc1Sc1nnc(-c2ccccc2)o1	99.3*	-144.7	-6.6	-3.4	-2.2
SMILES	Lmaj promast	CHOP inhibitor	Arbovirus anti	WT yeast gro inh	L major 1uM
COc1ccc(C(=O)OCC(=O)N2CCCC2=O)c(OC)c1	-3.6	-8.6	5.7	1.4	.
CCOC(=O)c1oc2cccc(OCC(O)CNC(C)C)c2c1C (centres undefined)	100.5*	.	-14.2	69.3*	-11.3
Cc1ccc(N2CC(C)Cn3c2nc2c3c(=O)n(CC(=O)OCc3ccccc3)c(=O)n2C)cc1C (centres undefined)	59.2*	7.8	4.8	-0.8	14.9
c1ccc(-c2n[nH]c(-c3ccccn3)n2)nc1	100.4*	-4.1	-7.8	6.4	-9.3
Oc1ccc2[nH]ccc2c1	87.1*	5.8	-2.9	0.8	-10.2
NS(=O)(=O)c1ccc(CCNC(=O)COC(=O)CN2C(=O)C3CCCCC3C2=O)cc1 (centres undefined)	5.0	9.3	-4.9	-8.0	.
Cc1cccc2sc(NC(=O)c3cccc(S(=O)(=O)N4CCc5ccccc54)c3)nc12	95.9*	61.0	1.2	9.9	-3.3
CC(C)c1ccc(C(=O)N2CCN(CCO)CC2)cc1	-1.2	10.3	6.8	8.2	.
COc1ccc(C2=CC(c3ccc(OC)c(OC)c3)NC(=S)N2)cc1 (centres undefined)	-2.6	25.4	-9.1	-2.3	.
CC1=NCC(C)c2c1[nH]c1ccccc21 (centres undefined)	83.8*	-1.0	9.6	-0.3	-10.4
Cc1ccccc1NC(=O)Cn1nnc2ccccc21	-15.7	24.0	6.8	8.9	.
O=S(=O)(Cc1ccc(Cl)cc1)c1ncc(CO)n1Cc1ccccc1	-3.9	14.5	0.6	-10.0	.
CCCc1cc(C(=O)Cc2ccc(C(=O)OCC)o2)c(O)cc1O	-5.2	61.4	6.4	9.5	.
O=C(NCc1ccco1)C(c1ccccc1)N(C(=O)Cc1cccs1)c1ccccc1F (centres undefined)	6.5	17.5	1.4	4.4	.
CC(C)C(NS(=O)(=O)c1c(Cl)cccc1Cl)C(=O)OCC(=O)c1c[nH]c2ccccc12 (centres undefined)	43.8	-22.2	-19.4	-0.8	.
O=C(CSc1ccc(Cl)cc1)N/N=C/c1cccnc1	3.5	9.9	-2.4	-1.4	.
CC(CN1CCOCC1)OC(=O)C(c1ccccc1)c1ccccc1 (centres undefined)	6.0	9.1	-1.7	-8.2	.
CCC(CO)NCC(O)COCc1ccc2c(c1)OCO2 (centres undefined)	-5.2	-3.9	7.5	-2.4	.
CCN(CC)CC(=O)Nc1c(C)cc(C)cc1C	-3.1	.	0.0	16.0	.
O=C(N/N=C/c1ccco1)c1cc([N+](=O)[O-])cc([N+](=O)[O-])c1	97.4*	44.9	-9.7	5.2	16.0
Cc1ccc(-c2[nH]nc(N)c2N=Nc2ccccc2C)cc1	99.8*	59.8	-36.0	-1.2	-18.9
O=C(NNc1ccccc1)C(=O)NNS(=O)(=O)c1ccc([N+](=O)[O-])cc1	89.3*	-0.6	-32.9	44.2	11.2
CC(/C=N/NC(=O)CSc1n[nH]c(=O)[nH]c1=O)=C\c1ccccc1	.	2.3	.	.	.
CC12CCC(O)CC1=CCC1C2CCC2(C)C1CCC21CCC(=O)O1 (centres undefined)	67.8*	38.7	11.1	74.7*	-10.0
O=C(COc1ccccc1F)NC1CCN(Cc2ccccc2)CC1	90.7*	-7.7	2.0	27.2	71.6*
SMILES	Lmaj promast	CHOP inhibitor	Arbovirus anti	WT yeast gro inh	L major 1uM
O=C(Cn1c(=O)n2ncnc2c2c3c(sc21)CCCC3)c1ccccc1	74.4*	23.8	-11.5	-7.5	-9.7
Cc1ccc(C23CC4CC(CC(CN)(C4)C2)C3)cc1	100.1*	8.5	-32.6	22.1	13.2
CN1CCN(c2ccc(NC(=O)CN3CCOCC3)cc2F)CC1	-11.5	-7.2	5.0	-9.3	.
C/C(=N\Nc1nc2ccccc2s1)c1ccc2c(c1)OCO2	-1.7	56.8	-1.9	16.4	.
CCOC(=O)c1cnc(-n2nc(C)cc2C)nc1Nc1ccc(N(C)C)cc1	90.8*	-111.0	-21.8	14.1	10.5
Cc1ccc(N=C(NOCc2ccc(Cl)cc2Cl)c2nonc2N)c(C)c1	98.0*	63.6	-41.8	68.3*	20.4
CC(C)=C1C2CCC1C1C(=O)N(c3nccs3)C(=O)C21 (centres undefined)	-4.1	-0.7	6.4	4.3	.
CC(C)NC(=O)NC(=O)CSc1nnc(COc2ccccc2Cl)o1	-3.6	48.0	0.1	13.7	.
COC(=O)c1cc(COc2ccc3c(c2)oc(=O)c2ccccc23)c(C)o1	-6.3	16.2	-10.9	9.2	.
